# DT40 TDP1 no CPT: qHTS for Inhibitors of human tyrosyl-DNA phosphodiesterase 1 (TDP1): qHTS in cells in absence of CPT | hit rate 15% among 420,000 | Potency, µM (highest dose often 46.2 µM), inactives show at the highest dose activity change, negative = growth inhibition, usual class: inhibitors | DT40 Tdp1-/- hTDP1 cells, no CPT, ATP luminescence, 48 h | AID 686978, 2013; further: potency means the concentration at half of the fitted maximal effect; nearly all actives have a fitted effect of over 55% in size
#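 Stably hTDP1-transfected Tdp1-null chicken DT40 cells were treated with library compounds minus camptothecin and grown for at least 48 hr at 37 °C, after which cellular ATP was quantified by luminescence.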
# HT1080NT lethal: kills 2HG-producing HT-1080-NT fibrosarcoma cells; HT-1080-NT fibrosarcoma viability, CellTiter-Glo ATP luminescence, 48 h; Potency, µM (top dose mostly 46.1 µM), without a hit: at the top dose activity, negative = less viability, most hits filed as cytotoxic; hit rate 1.6% among 360,000; AID 686970;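 further: NT is the 2HG producing partner of a matched IDH1 knockdown line; potency means the concentration at half of the fitted maximal effect; 0% = DMSO-treated cells and -100% = media-only wells without cells; nearly all actives have a fitted effect of over 55% in size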
#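 Luminescent CellTiter-Glo readout after 48 hours of compound exposure at 37 degrees C defined viability of HT-1080-NT cells. Activity was normalized to DMSO wells and cell-free media wells; concentration-response curves were fitted and assigned curve classes.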
# IL1B secr inh: inhibitors of inflammasome signaling (IL-1 beta secretion); THP-1 LPS/ATP IL-1B secretion, AlphaLISA, 16 h; stronger effect = lower value; activity change, % at 57.5 µM; hit rate 4.7% among 360,000; in the data active means activity change below about -50%; inconclusive means mostly about -30% to -49%
#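 THP-1 cells pretreated 1 hr with compounds (up to 57.5 uM final), then stimulated with LPS (250 ng/mL final) plus ATP (1.25 mM final); secreted IL-1B measured by AlphaLISA after 16 hr, decreased signal indicating inhibition.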
# HT1080 IDH1KD tx: HT-1080 IDH1 knockdown cell toxicity (counter line) | HT-1080 IDH1 knockdown viability, ATP luminescence, 48 h | Potency, µM (series often up to 46.1 µM), for the others: at the highest dose activity, negative = toxicity, actives largely listed as cytotoxic | hit rate 2% among 360,000;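 further: potency means the concentration at half of the fitted maximal effect; 0% = DMSO wells and -100% = cell-free medium wells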
#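 Viability of IDH1-knockdown HT-1080 fibrosarcoma cells was assessed by CellTiter-Glo after 48 h at 37 °C with titrated compound; concentration-effect curves were classified by fit quality and response size.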
# TDP1 cell CPT: DT40-hTDP1 cell growth loss with CPT; hit rate 12% among 420,000; chicken DT40 Tdp1-/-;hTDP1 cells + 20 nM CPT, ATP luminescence, 48 h; Potency, µM (doses to about 46.2 µM), for inactives: at the top dose activity change, negative = growth inhibition, hits mostly inhibitors; further: potency means the concentration at half of the fitted maximal effect; nearly all actives have a fitted effect of over 55% in size
#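 Chicken DT40 Tdp1-/- cells stably complemented with human TDP1 were seeded at 400 cells/well in medium containing 20 nM camptothecin, exposed to pin-transferred compounds, and grown at 37 °C for at least 48 hr. Viability was read as ATP luminescence.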
# The depositor's hits bear a star; i = inactive; ? = inconclusive; . = not tested or not shown; [ ] = another dose, or the depositor's remark. Shown are actives, neighbours in structure and some others; about 19% of the full set was active somewhere. Unless noted, the call rests on the fitted dose curve; in most records, active means well fitted curve in the direction sought with a large enough effect; inconclusive means small, poorly fitted or top-dose-only effect, or another doubt; inactive means no such curve, though single readings can be large; an effect the other way counts as inactive or inconclusive. Unless noted, on the % scale 0 is the no-effect control and ±100 the full control effect.
SMILES,DT40 TDP1 no CPT,HT1080NT lethal,IL1B secr inh,HT1080 IDH1KD tx,TDP1 cell CPT
CCOC(=O)N1CCN(Cc2cn[nH]c2-c2cccc3ccccc23)CC1,?,0%,-15,6%,-27%
Cc1onc(-c2c(Cl)cccc2Cl)c1C(=O)N(C)Cc1ccccc1,-28%,-3%,10,-7%,-28%
COc1ccc2nc(SCC(=O)NCc3ccccc3)[nH]c2c1,1%,-5%,36,-4%,-4%
O=C(NC(=S)Nc1ccc(CN2CCOCC2)cc1)c1cccc([N+](=O)[O-])c1,-23%,15%,32,13%,0%
O=C(N/N=C\c1ccc(Cl)s1)C1COc2ccccc2O1 (centres undefined),9.2µM*,?,-8,?,?
COc1ccc(N(CC(=O)Nc2cc(C)ccc2C)S(=O)(=O)c2c(C)noc2C)cc1,-27%,-6%,45,-26%,?
CCOc1cccc(C(=O)Nc2ccncc2)c1,?,?,14,-13%,23µM*
COc1cccc(NC(=O)CCCCCn2nnc3ccccc3c2=O)c1,-14%,?,49,?,-8%
COc1ccc(NC(=O)CCS(=O)(=O)c2cccc3nonc23)cc1Cl,-16%,1%,-12,5%,?
C=CCOc1ccc2c(c1)CCC1C2CCC2(C)C(O)C(O)CC12 (centres undefined),?,?,-75*,?,?
CS(=O)(=O)NCC(c1ccco1)N1CCN(c2ccccc2)CC1 (centres undefined),-16%,.,.,.,-12%
COc1cc(Cl)c(C)cc1NC(=O)c1nn(C)c2c1CSc1ccccc1-2,-2%,.,.,.,-15%
COc1cccc(-c2cncnc2NCCc2c[nH]c3ccc(OC)cc23)c1,21µM*,.,.,.,23µM*
O=C(N/N=C/c1c[nH]c2ccccc12)C1CC1c1ccccc1 (centres undefined),21µM*,-14%,26,-14%,12µM*
O=[N+]([O-])c1cccc(-c2ccc(SCc3ccccn3)nn2)c1,26µM*,?,?,-2%,?
CCOC(=O)C1CCCN(c2c(C(=O)c3ccc(OCC)cc3)cnc3ccccc23)C1 (centres undefined),?,.,.,.,18µM*
CCCC(=O)N1CCN(c2ccc(NC(=O)c3ccc([N+](=O)[O-])o3)cc2Cl)CC1,5.8µM*,16µM*,-110*,?,0.92µM*
Cc1cc2nc3c(nc2cc1C)C(O)=C3O,?,0%,-3,5%,?
CC1=C(C(=O)OCC(C)C)C(c2ccccc2Cl)NC(=O)N1C (centres undefined),13µM*,-3%,-15,-12%,8.2µM*
Cc1cccc(N2CCN(c3nc4ccc(C(=O)c5ccccc5)cc4n4cnnc34)CC2C)c1 (centres undefined),13µM*,.,.,.,18µM*
O=c1cc(/C=C/c2ccc([N+](=O)[O-])cc2)c2ccccc2[nH]1,-6%,.,.,.,-20%
Cc1cnc(CNC(=O)c2ccc3oc(Cc4ccccc4)nc3c2)[nH]1,5%,-3%,-21,-10%,2%
CC(C)CCN1C(=O)c2ccccc2C1c1nnnn1-c1ccc2c(c1)OCCO2 (centres undefined),16µM*,8%,-4,16%,23µM*
CCOc1ccc2nc(NC(=O)CN3C(=O)NC4(CCCC4)C3=O)sc2c1,-6%,2%,-11,-6%,-20%
CC(=O)C1=CCC(c2ccc(C)cc2)N(S(=O)(=O)c2ccc(C)cc2)C1 (centres undefined),?,-19%,25,-15%,?
SMILES,DT40 TDP1 no CPT,HT1080NT lethal,IL1B secr inh,HT1080 IDH1KD tx,TDP1 cell CPT
Cc1ccccc1Cn1c(=O)n(CCc2ccccc2)c(=O)c2sc3ccccc3c21,-4%,.,.,.,0%
O=C(Cn1nc(-c2ccccc2Cl)ccc1=O)Nc1ccc(Br)cc1,-2%,5%,-1,-11%,20%
COc1ccc(-c2cnc3c(NC=O)cc(-c4ccccc4OC)cn23)cc1OC,0.0073µM*,0.046µM*,32,0.18µM*,0.029µM*
CC1Cc2ccccc2N1C(=O)Cn1c(=O)oc2cc(S(=O)(=O)NC3CCCC3)ccc21 (centres undefined),?,-5%,-52*,-3%,?
CCOC(=O)c1sc(-c2ccc(F)cc2)cc1NC(=O)Nc1ccccc1OC,?,20%,i,14%,16µM*
O=C1c2cccc3c([N+](=O)[O-])ccc(c23)C(=O)N1Cc1cccnc1,4.6µM*,8.2µM*,-101*,12µM*,3.7µM*
Cc1cccc(NC(=O)CSc2ccc(-c3cccs3)nn2)c1C,-22%,2%,32,-2%,1%
COCCn1c(=O)[nH]c2cc(C(=O)Nc3ccc(OC)cc3)ccc2c1=O,-16%,.,.,.,-20%
COc1cccc(CNC(=O)c2cnc3c(-c4ccc(F)cc4)c(C)nn3c2C)c1,-14%,.,.,.,-1%
CC(=O)c1ccc2noc(-c3ccccc3)c2c1,-12%,14%,?,1%,-9%
Cc1cccnc1C(NC(=O)C1CCN(CCCc2ccccc2)CC1)c1ccc(Cl)cc1 (centres undefined),29µM*,26µM*,-57*,?,?
c1ccc(-c2nc(-c3ccccn3)nc(-c3ccccn3)n2)nc1,15µM*,?,-14,?,?
COc1ccc(N(CC(=O)Nc2ccc(OC)c(OC)c2)S(=O)(=O)c2ccccc2)cc1Cl,?,-5%,37,-1%,?
CC1Cc2ccccc2N1C(=S)NC(=O)c1ccc(Cl)cc1Cl (centres undefined),10µM*,-3%,22,-3%,?
O=C(/C(=C/c1ccccc1)n1cncn1)c1ccc(Cl)cc1Cl,?,11%,-100*,-9%,6%
COc1cc(NC(=O)c2c(C)oc3c2C2=NCCN2C=N3)cc(OC)c1OC,?,.,.,.,-14%
COCCn1c(=S)[nH]c2cc(C(=O)N3CCN(Cc4ccc5c(c4)OCO5)CC3)ccc2c1=O,18µM*,?,-18,-10%,?
COc1ccc(CCN(C)CCCN2CC(c3ccccc3)CC2=O)cc1OC (centres undefined),6%,-3%,-6,-7%,-25%
COc1ccc(NS(=O)(=O)c2cc(C(=O)N(C)CCc3ccccn3)ccc2Cl)cc1,-2%,-4%,17,14%,-2%
Cc1cc(=O)oc2c(C)c(OCC(=O)N3CCN(c4ccc(F)cc4)CC3)ccc12,23µM*,-26%,27,-12%,23µM*
COc1ccc(-c2nnc3c4ccccc4c(C)nn23)cc1,18µM*,?,19,?,?
CCOc1cc(OCC)cc(C(=O)Nc2cccnc2)c1,-16%,4%,-3,-8%,-18%
C=CCCC(=O)Nc1nc(C)c(-c2csc(Nc3ccc(Cl)cc3Cl)n2)s1,15µM*,16µM*,-21,?,?
